Laboratory results from PubChem BioAssay (Tox21).
Values joined by “and” are separate entries in the source; they are usually repeats but may differ in a detail not shown here. Equal values may be shown once. Results filed as inconclusive are left out. Entries that show only a call come without a potency. More than one record can exist for a structure, and the calls need not agree. Active and inactive are the calls of the source. Unless noted, calls come from the whole dose curve; as a rule, active = well fitted curve in the direction sought with a large enough effect in the repeat runs; inconclusive = weak or mixed curves; inactive = no such curve, though single readings can be large; an effect the other way counts as inactive or inconclusive.

Tests used:
[1] = qHTS assay for small molecules that induce genotoxicity in human embryonic kidney cells expressing luciferase-tagged ATAD5 (AID 651632); note: nearly all actives have a fitted effect of over 15% in size; note: potency is the fitted concentration of half-maximal effect
How it was run: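 Reporter cells (HEK293T) express luciferase-tagged ATAD5, a protein that accumulates after DNA damage. Treat 16 hr at 37C/5% CO2, add Amplite, wait 30 min at RT, and read luminescence.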

[2] = qHTS assay for small molecule agonists of the p53 signaling pathway - cell viability (AID 651633; calls by dose curve;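 note: p53RE-bla HCT reporter cells with a stable beta-lactamase p53 reporter; series mostly up to about 83 µM; nearly all actives have a fitted effect of over 30% in size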)
How it was run: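 Viability counter-read: CellTiter-Glo luminescence (30 min, room temperature) in the same p53RE-bla plates. These plates had been exposed to compounds for 16 h at 37 C.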

[3] = qHTS assay for small molecules that induce genotoxicity in human embryonic kidney cells expressing luciferase-tagged ATAD5 - cell viability (AID 651634; calls by dose curve; note: nearly all actives have a fitted effect of over 25% in size)
How it was run: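 Seeding of 2,000 HEK293T ATAD5-luciferase cells per well preceded pin-tool compound transfer. Plates sat 15.5 hr at 37C under 5% CO2, then fluorescence was read after 30 min with CellTiter-Fluor.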

[4] = qHTS assay for small molecule disruptors of the mitochondrial membrane potential - cell viability (AID 720634; calls by dose curve;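 note: human HepG2 liver cancer cells; series mostly up to about 83 µM; nearly all actives have a fitted effect of over 20% in size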)
How it was run: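 Measuring cytotoxicity alongside mitochondrial potential, the screen quantified ATP by luminescence in HepG2 cells after 1 hr compound incubation and a 30 min room-temperature CellTiter-Glo step.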

[5] = qHTS assay for small molecule disruptors of the mitochondrial membrane potential (AID 720635); note: potency is the fitted concentration of half-maximal effect
How it was run: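 Mitochondrial membrane potential tracked with Mito-MPS dye, red aggregates (ex 540/em 590 nm) against green monomers (ex 490/em 535 nm). Compound treatment 1 hr at 37C, dye 30 min in HepG2.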

[6] = qHTS assay to test for compound auto fluorescence at 535 nm (green) in HepG2 cells (AID 720675)
[7] = qHTS assay to test for compound auto fluorescence at 460 nm (blue) in HEK293 cells (AID 720678)
How it was run: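 HEK293, 2,000 cells/well, 10% dialyzed FBS; attach 4-5 hr 37C; pin compound or DMSO; o/n 37C/5% CO2; fluorescence 405/460 nm; triamterene-equivalent units.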

[8] = qHTS assay to test for compound auto fluorescence at 535 nm (green) in HEK293 cells (AID 720680)
[9] = qHTS assay to test for compound auto fluorescence at 460 nm (blue) in HEK293 cell free culture (AID 720681)
How it was run: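 Blue fluorescence (Ex 405/Em 460 nm, triamterene-equivalent) was read immediately after pin transfer of compound or DMSO into medium (DMEM, 10% FBS) without cells.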

[10] = qHTS assay to test for compound auto fluorescence at 535 nm (green) in HEK293 cell free culture (AID 720682)
How it was run: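 Cell-free medium (DMEM, 10% FBS) receives compound or DMSO by pintool. Plate read directly at Ex 485/Em 535 nm. Signal converted to fluorescein equivalency.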

[11] = qHTS assay to test for compound auto fluorescence at 590 nm (red) in HepG2 cell free culture (AID 720684)
How it was run: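 Steps: dispense MEM/10% FBS medium, no cells; pin compound or DMSO vehicle; read red channel, Ex/Em 540/590 nm. Output given as Rose Bengal sodium equivalents.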

[12] = qHTS assay to test for compound auto fluorescence at 460 nm (blue) in HepG2 cell free culture (AID 720685)
How it was run: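 Compound (23 nL) or DMSO pinned into cell-free MEM with 10% FBS; blue fluorescence read at 405/460 nm excitation/emission, expressed as auto-fluorescence equivalency to triamterene.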

[13] = qHTS assay to test for compound auto fluorescence at 535 nm (green) in HepG2 cell free culture (AID 720686)
[14] = target: Glucocorticoid receptor (Homo sapiens) (UniProt P04150); test: qHTS assay to identify small molecule agonists of the glucocorticoid receptor (GR) signaling pathway (AID 720691; active = well fitted activation curve with a large enough effect in the signal ratio in the repeat runs, not every such curve was filed as active; the % refers to the signal ratio)
Sequence of Glucocorticoid receptor (Homo sapiens) (P04150 whole entry, looked up): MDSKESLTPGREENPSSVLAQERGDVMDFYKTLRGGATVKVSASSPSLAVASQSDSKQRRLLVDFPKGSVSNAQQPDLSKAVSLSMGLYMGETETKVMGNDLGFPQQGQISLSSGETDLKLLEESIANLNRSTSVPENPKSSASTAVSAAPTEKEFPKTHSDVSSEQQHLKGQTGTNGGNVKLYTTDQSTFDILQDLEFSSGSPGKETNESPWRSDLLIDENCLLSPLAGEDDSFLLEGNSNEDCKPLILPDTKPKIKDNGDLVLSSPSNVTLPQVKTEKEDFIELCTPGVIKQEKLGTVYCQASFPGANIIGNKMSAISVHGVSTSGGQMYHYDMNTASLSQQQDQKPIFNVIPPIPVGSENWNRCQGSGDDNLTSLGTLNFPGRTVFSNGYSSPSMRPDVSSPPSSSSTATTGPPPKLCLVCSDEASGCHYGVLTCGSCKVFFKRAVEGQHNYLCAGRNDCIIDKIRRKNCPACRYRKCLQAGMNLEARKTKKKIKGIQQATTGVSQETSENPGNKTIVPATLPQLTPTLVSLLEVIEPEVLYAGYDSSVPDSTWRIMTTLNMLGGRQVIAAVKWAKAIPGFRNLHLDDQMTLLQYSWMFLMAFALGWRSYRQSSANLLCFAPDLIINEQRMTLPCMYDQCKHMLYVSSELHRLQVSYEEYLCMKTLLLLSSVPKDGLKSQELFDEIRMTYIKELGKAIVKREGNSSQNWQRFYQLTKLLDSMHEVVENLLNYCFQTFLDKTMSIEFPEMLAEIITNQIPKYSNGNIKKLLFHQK
How it was run: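 Reporter read-out: fluorescence intensity following 2 h room-temperature LiveBLAzer B/G FRET substrate loading. Prior step: GR-bla HeLa cells held 4 h, then treated 18 h at 37 C.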

[15] = qHTS assay to test for compound auto fluorescence at 590 nm (red) in HepG2 cells (AID 720674)
How it was run: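 1 hr compound incubation on HepG2 cells, 37 C, 5% CO2; plate read ex 540 nm / em 590 nm; intensities reported as Rose Bengal sodium equivalents.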

[16] = qHTS assay to test for compound auto fluorescence at 590 nm (red) in HEK293 cells (AID 720679)
How it was run: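 Intensity at 540nm excitation and 590nm emission is reported as Rose Bengal sodium-equivalent autofluorescence. Measurements followed overnight exposure (37C, 5% CO2) of HEK293 cells, 2,000 per well, to 23 nL compound.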

[17] = qHTS assay to test for compound auto fluorescence at 590 nm (red) in HEK293 cell free culture (AID 720683)
How it was run: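 Red-channel autofluorescence of compounds in culture medium (DMEM, 10% FBS), no cells, measured at 540/590 nm. Rose Bengal sodium is the reference fluorophore for equivalence.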

[18] = qHTS assay to test for compound auto fluorescence at 460 nm (blue) in HepG2 cells (AID 720687)
How it was run: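 Blue-channel autofluorescence (Ex/Em 405/460 nm, triamterene-equivalent) was measured after 1 hr compound exposure at 37 C, 5% CO2. Cells were HepG2, plated overnight at 37 C in MEM plus 10% FBS.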

[19] = target: Glucocorticoid receptor (Homo sapiens) (UniProt P04150); test: qHTS assay to identify small molecule antagonists of the glucocorticoid receptor (GR) signaling pathway (AID 720692; active = well fitted inhibition curve with a large enough effect in the signal ratio in the repeat runs, not every such curve was filed as active; the % refers to the signal ratio; note: potency is the fitted concentration of half-maximal effect)
How it was run: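 Dexamethasone (5 nM final) stimulated a stably integrated GRE-beta-lactamase reporter in HeLa cells during 18 h co-incubation with compounds; signal was quantified as fluorescence intensity of B/G FRET substrate after 2 h.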

| Structure (SMILES) | Potency [1] | outcome [2] | Potency [3] | Potency [4] | Potency [5] | outcome [6] | outcome [7] | outcome [8] | outcome [9] | outcome [10] | outcome [11] | outcome [12] | outcome [13] | Potency [14] | outcome [15] | outcome [16] | outcome [17] | outcome [18] | Potency [19] |
| --- | --- | --- | --- | --- | --- | --- | --- | --- | --- | --- | --- | --- | --- | --- | --- | --- | --- | --- | --- |
| NCCCNCCSP(=O)(O)O | inactive | inactive | inactive | inactive | inactive | inactive | inactive | inactive | inactive | inactive | inactive | inactive | inactive | inactive | – | – | – | – | – |
| CCC=O | inactive | inactive | inactive | inactive | – | inactive | inactive | inactive | inactive | inactive | inactive | inactive | inactive | – | inactive | inactive | inactive | inactive | – |
| CCOc1ccc(C(=O)OCCN(CC)CC)cc1 | inactive | inactive | inactive | inactive | – | inactive | inactive | inactive | inactive | inactive | inactive | inactive | – | – | – | inactive | inactive | inactive | – |
| COC(=O)CCSCCC(=O)OC | inactive | – | – | inactive | inactive | inactive | inactive | inactive | – | inactive | inactive | inactive | inactive | inactive | – | inactive | inactive | – | – |
| CC(C)OC(=O)c1ccccc1 | inactive | inactive | inactive | inactive | – | inactive | inactive | inactive | inactive | inactive | – | inactive | inactive | inactive | inactive | inactive | inactive | inactive | inactive |
| CC(=O)OCC(=O)[C@@]1(O)CC[C@H]2[C@@H]3CCC4=CC(=O)CC[C@]4(C)[C@H]3C(=O)C[C@@]21C | inactive | inactive | – | inactive | – | inactive | inactive | inactive | inactive | inactive | inactive | inactive | – | – | inactive | inactive | inactive | – | – |
| COC(=O)C1=C(C)NC(C)=C(C(=O)OC)C1c1ccccc1[N+](=O)[O-] | inactive | inactive | – | inactive | inactive and 61.2 µM (active) | inactive | inactive | inactive | inactive | inactive | inactive | inactive | inactive | inactive | inactive | inactive | inactive | inactive | 10.7 µM (active) and 27.6 µM (active) |
| CC(=O)OC/C=C(\C)CC/C=C(\C)CCC=C(C)C | inactive | – | inactive | inactive | inactive | inactive | inactive | inactive | inactive | inactive | inactive | inactive | inactive | – | inactive | inactive | inactive | inactive | – |
| O=Cc1cccc([N+](=O)[O-])c1 | inactive | inactive | inactive | inactive | – | inactive | inactive | inactive | inactive | inactive | – | inactive | inactive | inactive | inactive | inactive | inactive | inactive | inactive |
| Cc1ccc(C#N)cc1 | inactive | inactive | inactive | inactive | – | inactive | inactive | – | inactive | inactive | – | inactive | – | inactive | – | inactive | – | inactive | inactive |
| CC(C)(O)C(=O)c1ccccc1 | inactive | inactive | – | inactive | inactive | inactive | inactive | inactive | – | inactive | inactive | inactive | inactive | inactive | inactive | – | inactive | inactive | inactive |
| O=C1CCCN1C1CCCCC1 | inactive | – | inactive | inactive | – | inactive | inactive | inactive | inactive | inactive | inactive | inactive | inactive | inactive | – | inactive | inactive | inactive | – |
| O=c1cc(-c2ccccc2)oc2ccccc12 | 17.2 µM (active) and 19.3 µM (active) | – | – | – | 48.6 µM (active) and 15.4 µM (active) | inactive | inactive | inactive | – | inactive | inactive | inactive | – | – | inactive | inactive | inactive | – | 27.5 µM (active) and 14.3 µM (active) |
| CC/C=C\CC/C=C/CO | inactive | inactive | inactive | inactive | – | inactive | inactive | inactive | inactive | inactive | inactive | inactive | inactive | inactive | inactive | inactive | inactive | – | inactive |
| CCCCNC(=O)NCCCC | inactive | inactive | inactive | inactive | – | inactive | inactive | inactive | inactive | inactive | inactive | inactive | – | inactive | inactive | inactive | inactive | inactive | inactive |
| CC(=O)CC(C)C | inactive | inactive | – | inactive | inactive | inactive | inactive | inactive | – | inactive | – | inactive | inactive | inactive | inactive | inactive | inactive | inactive | inactive |
| CC(C)(C)c1nnc(NS(=O)(=O)c2ccccc2)s1 | inactive | inactive | inactive | inactive | – | inactive | inactive | – | inactive | inactive | inactive | inactive | inactive | inactive | inactive | – | inactive | inactive | inactive |
| C=C1CC[C@H]2C[C@@H]1C2(C)C | inactive | inactive | inactive | – | – | inactive | inactive | inactive | – | – | inactive | inactive | inactive | – | inactive | inactive | – | inactive | – |
| OC1CCCCC1c1ccccc1 (configuration not stated) | inactive | inactive | inactive | inactive | – | inactive | inactive | – | – | inactive | inactive | inactive | inactive | inactive | inactive | – | inactive | inactive | inactive |
